Source: PubChem BioAssay
Rows were chosen to be rich in hits. Some 11% of all compounds tested hit in one or more screens of this group.
Tau ThT inhib = qHTS for Inhibitors of Tau Fibril Formation, Thioflavin T Binding; recombinant tau K18 P301L, heparin-induced fibrillization, ThT fluorescence; Potency, µM (series often up to 57.4 µM), without a hit: at the top dose activity, negative = inhibition, most hits filed as inhibitors; 270,000 tested, 2.1% active; AID 1460, 2008; also: potency is read from the fitted curve at half-maximal effect; nearly all actives have a fitted effect of over 55% in size
Target sequence (P10636 561-689 P618L limits assumed): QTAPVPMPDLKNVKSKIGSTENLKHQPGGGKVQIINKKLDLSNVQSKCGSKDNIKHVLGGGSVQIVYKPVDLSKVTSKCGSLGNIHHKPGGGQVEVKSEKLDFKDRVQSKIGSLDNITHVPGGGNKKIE
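Aggregation was driven by heparin (20 uM final) acting on recombinant tau […] bearing P301L in 100 mM sodium acetate pH 7; fibrils were detected with Thioflavin T.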
Coupling enz = qHTS Assay for Inhibitors of Fructose-1,6-bisphosphate Aldolase from Giardia Lamblia: Coupling assay counterscreen | 290,000 tested, 0.67% active | coupling enzyme system counterscreen, AmpLite Red fluorescence | activity change, negative = inhibition, % at 58.2 µM, hits read low | AID 2472, 2010; in the data active = activity change below about -30%
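Activity here indicates interference with the coupling reaction, not aldolase inhibition. Compounds at 57.5 uM final met coupling enzymes for 10 min at RT; substrate and AmpLite Red detection followed, with a 525/598 nm fluorescence read after 20 min.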
Sfp PPTase inh = qHTS Assay for Inhibitors of Bacillus subtilis Sfp phosphopantetheinyl transferase (PPTase); 4'-phosphopantetheinyl transferase ffp (Bacillus subtilis), Q9F4F7; Biochemical Sfp PPTase activity, qHTS; Potency, µM, inactives show largest response in the series, negative = inhibition, actives largely listed as inhibitors; 310,000 tested, 3.5% active; AID 1490, 2009;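 also: the enzyme is Sfp with the accession as filed and its product quenches rhodamine fluorescence; potency is read from the fitted curve at half-maximal effect; 0% = enzyme reaction without inhibitor and -100% = no enzyme wells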
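Step 1, compound plus 15 nM Sfp-PPTase, 15 min, room temperature. Step 2, add rhodamine-CoA (5 uM) and BHQ-2-YbbR (12.5 uM). Step 3, read 525/598 nm fluorescence at 0 and 30 min.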
G9a inh = qHTS Assay for Inhibitors of Histone Lysine Methyltransferase G9a | G9a H3K9 monomethylation, AlphaScreen, 2 h | Potency, µM (top dose mostly 102 µM), for inactives: at the top dose activity, negative = inhibition, hits mostly inhibitors | 350,000 tested, 8.8% active | AID 504332, 2011; also: potency is read from the fitted curve at half-maximal effect; nearly all actives have a fitted effect of over 75% in size
Target sequence (Q96KQ7 913-1193 limits assumed): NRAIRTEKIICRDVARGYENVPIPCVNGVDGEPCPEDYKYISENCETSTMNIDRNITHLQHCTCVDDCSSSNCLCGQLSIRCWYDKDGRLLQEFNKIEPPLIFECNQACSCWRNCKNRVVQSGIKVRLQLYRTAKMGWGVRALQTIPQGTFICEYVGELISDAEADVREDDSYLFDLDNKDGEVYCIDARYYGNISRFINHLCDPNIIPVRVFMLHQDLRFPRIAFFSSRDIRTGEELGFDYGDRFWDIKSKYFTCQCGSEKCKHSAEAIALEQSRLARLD
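G9a (20 nM) was preincubated 15 min with compound, then reacted 2 h at room temperature with 500 nM biotin-H3K9 peptide and 20 µM SAM. Monomethyl-H3K9 detected by AlphaScreen using anti-H3K9me1 antibody.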
Tau fluor counter = Counterscreen qHTS for Inhibitors of Tau Fibril Formation, Fluorescence Polarization. 280,000 tested, 0.93% active. tau K18 P301L (four-repeat tau fragment) Alexa594 fluorescence, heparin fibrillization. Potency, µM (titrated, usually from 57.7 µM), for inactives: at the top dose activity change, negative = decrease; also: potency is read from the fitted curve at half-maximal effect; nearly all actives have a fitted effect of over 55% in size
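Human K18 P301L tau (15 uM unlabeled plus 0.24 uM Alexa 594-labeled, final) in 100 mM sodium acetate pH 7 was mixed with compound and 20 uM heparin and incubated 6 hr at 37 C.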
Tau FP inhib = qHTS for Inhibitors of Tau Fibril Formation, Fluorescence Polarization; Microtubule-associated protein tau (Homo sapiens), P10636; K18 P301L tau heparin fibrillization, Alexa594 FP, 6 h; Potency, µM (titrated, usually from 57.7 µM), without a hit: at the top dose activity, negative = inhibition, usual class: inhibitors; 280,000 tested, 0.39% active; also: potency is read from the fitted curve at half-maximal effect; nearly all actives have a fitted effect of over 55% in size
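Read-out: fluorescence polarization of Alexa 594-labeled tau (0.24 uM), 555 nm excitation, 632 nm emission. Mixtures held 15 uM unlabeled K18 P301L, compound and 20 uM heparin, pH 7 acetate buffer, incubated 6 hr at 37 C.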
Numbers without * were called inactive; ? = inconclusive; / = no result given; ! = repeats disagree; [ ] = dose if it differs, or a comment. Unless noted, calls follow the shape of the dose curve; as a rule, active = well fitted curve in the direction sought with a large enough effect; inconclusive = small, poorly fitted or top-dose-only effect, or another doubt; inactive = no such curve, though single readings can be large; an effect the other way counts as inactive or inconclusive. Unless noted, % is scaled to controls: 0 for no effect and ±100 for the full control effect.

SMILES	Tau ThT inhib	Coupling enz	Sfp PPTase inh	G9a inh	Tau fluor counter	Tau FP inhib
O=C(N/N=C/c1ccc(-c2cccc([N+](=O)[O-])c2)o1)c1cccs1	?	3	7%	4%	-13%	0%
CCCn1c(/C=C/c2ccccc2)nc2ccccc21	-8%	-16	?	71%[59 µM]	-5%	-2%
N#Cc1c(NC(=O)c2cc(C3CC3)on2)sc2c1CCC2	?	5	?	40µM*	-15%	-3%
S=c1[nH]nc(-c2cc(-c3ccccc3)n[nH]2)n1/N=C/c1ccc(Br)s1	?	1	25µM*	28µM*	?	9%
Cc1nc(-c2ccc(C)c(N3CCN(C(=O)Nc4ccccc4C(F)(F)F)CC3)c2)no1	2%	/	/	5%[59 µM]	-10%	-11%
O=C(NCCCCCCNC(=O)c1ccncc1)c1ccncc1	/	0	-1%	/	/	/
CCn1c(=O)n(CC)c2cc(N3CCCC3)c(NC(=O)c3ccccc3C)cc21	/	1	-10%	50µM*	/	/
O=C(c1ccco1)N1CCN(Cc2c(Cl)cccc2Cl)CC1	/	-3	10%	7%	/	/
CN(C)CCOCCOc1ccc(Cl)cc1Br	-5%	2	-30%	8.9µM*	-10%	2%
Cc1ccc([C@@H]2[C@@H]3C(=O)N(C)C(=O)[C@@H]3[C@]3(C)C(=O)N(CCO)CC(=O)N23)o1	/	3	3%	45µM*	/	/
Cc1nc2ccccc2c(=O)n1/N=C/c1c(O)ccc2oc3c(c12)CCCC3	?	-26	22µM*	4%[2.33 µM]	?	-1%
Cc1cccc(OCC(=O)Nc2nc3ccc([N+](=O)[O-])cc3s2)c1	2µM*	5	-15%	-18%[59 µM]	?	-10%
Cc1cc(C)c2sc(N(CCN(C)C)C(=O)c3ccc4ccccc4c3)nc2c1	/	-6	-30%	35µM*	/	/
COCCCn1c(-c2ccc(Cl)cc2)n[nH]c1=S	-5%	4	2%	4µM*	-11%	-9%
O=C1Nc2cc3c(cc2C1=O)sc1ccccc13	1.1µM*	-4	-2%	40µM*	?	6%
CC(=O)Nc1ccc(Nc2nc(C)c([N+](=O)[O-])c(Nc3ccccc3)n2)cc1	8.9µM*	3	-4%	?	?	18%
Cc1ccccc1C(=O)Nc1nc(=S)ss1	?	5	22µM*	13µM*	-18%	?
CCCNC(=O)c1c[nH]c2ccc(S(=O)(=O)N(C)c3ccc(OCC)cc3)cc2c1=O	-2%	-7	3%	-31%[59 µM]	?	14µM*
COc1ccc(-c2csc(Nc3ncccc3C)n2)cc1OC	10µM*	0	-11%	?	?	12%
Cn1c(=O)[nH]c2cc(-c3noc(-c4ccc(Br)cc4)n3)ccc21	?	/	/	19%[59 µM]	7%	8%
CC1(C)CC(=O)C2=C(C1)Nc1ccccc1S2	?	4	0%	40µM*	-27%	6%
Cn1cc(CN2CCc3c([nH]c4ccccc34)C2C2CCCCC2)cn1 (centres undefined)	?	-3	?	45µM*	-18%	-4%[2.34 µM]
C[Si](C)(C)C#Cc1ccccc1NC(=S)Nc1ccccc1	?	2	79µM*	/	?	-13%
CCc1ccc(-c2cn3c(n2)sc2cc(C(=O)NC4CCCCC4)ccc23)cc1	12%	/	/	-2%[59 µM]	2%	-10%
COc1cc2cc(CN(Cc3nnnn3Cc3ccco3)C3CCCCC3)c(=O)[nH]c2cc1OC	16µM*	-33*	10µM*	40µM*	?	?
SMILES	Tau ThT inhib	Coupling enz	Sfp PPTase inh	G9a inh	Tau fluor counter	Tau FP inhib
COc1cc(/C=N/Nc2nncn2/N=C/c2ccc(O)c(OC)c2)ccc1O	?	0	?	-15%	-14%	0%
COc1ccc(NC(=O)Cn2c(SCc3ccc(F)cc3)nc3cccnc32)c(OC)c1	-16%	/	/	?	-18%	-8%
COc1ccc(-c2[nH]c(-c3ccc(F)cc3)nc2SCC(=O)Nc2ccc(OC)c(OC)c2)cc1	?	/	/	-4%[59 µM]	14µM*[quencher]	14%
CCOC(=O)C(=NCC1CCCO1)NNc1cc(Cl)ccc1Cl (centres undefined)	/	1	-13%	35µM*	?	9%
Cc1ccc(C2NC(=O)c3c(sc4c3CCN(C)C4)N2)s1 (centres undefined)	14µM*	0	-2%	?	-14%	?
COc1ccc2[nH]c(=O)c(CN(Cc3ccc(C)cc3)Cc3nnnn3CC3CCCO3)cc2c1 (centres undefined)	-15%	-47*	16µM*	?	-9%	-7%
CCOc1ccc(CN(C(=O)c2nc(SC)ncc2Cl)C2CCS(=O)(=O)C2)cc1 (centres undefined)	4%	/	/	-29%[59 µM]	-5%	-3%
COc1cc(/C=C2\N=C(c3ccccc3)OC2=O)ccc1OC(C)=O	/	-1	14%	/	/	/
Cc1ccc(CS(=O)Cc2ccc(C(=O)NCc3ccccc3Cl)o2)cc1 (centres undefined)	0%	/	1%	79µM*!	0%	5%
CSc1cccc(CNC(=O)CC2C(=O)NCCN2CC(C)(C)C)c1 (centres undefined)	-15%	-5	-4%	40µM*	-5%	-11%
O=C(CSc1nc2ccccc2s1)NC(=O)NCc1ccco1	15%	0	-29%	45µM*	0%	-2%
CCCC1=[N+](CC)CCn2c(C)ccc21	-9%	0	-7%	14µM*	-6%	6%
O=C(Cn1nnc(-c2ccccc2F)n1)OCC(=O)c1ccccc1	-2%	6	-29%	?	-5%	-7%
Oc1ccccc1N=Nc1ccccc1O	?	-2	19%	16µM*	-11%	12%
COc1ccc2[nH]c(=O)c(CN(C(C)=O)C3CCCCC3)cc2c1	12%	3	11%	9%	1%	-3%
NC(=O)CSc1nnnn1-c1ccccc1Cl	-9%	-1	18%	15%	-9%	1%
O=C1CC2(CCN(C(=O)c3ccc(Br)cc3)CC2)Oc2ccccc21	/	/	/	9%[0.501 µM]	/	/
CN1CCN(S(=O)(=O)c2ccc(N(C)Cc3cccc(F)c3)nc2)CC1	/	/	/	12%[12.7 µM]	/	/
Cc1ccc(C)c(NC(=S)NCc2ccccc2)c1	/	-3	21%	24%	/	/
